39 molecules from PubChem BioAssay (NCATS) can be followed below.

Records with an inconclusive call do not appear. Where a call stands in place of a potency, no number is given. Calls of active or inactive are those of the source. The call rests on the fitted dose curve; in most records, active means well fitted inhibition curve with a large enough effect; inconclusive means small, poorly fitted or top-dose-only effect; inactive means flat fitted curve, though single readings scatter.
Potency means the concentration at half of the fitted maximal effect.

The subject of the assay is Zika virus NS2B-NS3 protease. The experiment in a line: Primary screen GU AMC qHTS for Zika virus inhibitors (AID 1347154). Further: nearly all actives have a fitted effect of over 70% in size. The settings on record: Zika NS2B-NS3 unlinked protease, AMC fluorogenic substrate; series mostly up to 54.1 µM. The method, boiled down: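 Fluorogenic AMC-substrate cleavage by noncovalent NS2B-NS3 protease complex (25 nM, pH 8.0 Tris buffer with Tween 20) followed for 15 minutes at room temperature (~20% conversion). Percent inhibition from ex340/em450 signal change, fitted by 4-parameter Hill equation.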
For `CC(C)(C)NC[C@H](O)COc1cccc2c1CCCC2=O`, the Potency entry was “inactive”.

Take `O=C(O)P(=O)(O)O`: the Potency result is “inactive”.

As to `O=C(O)CCC(=O)Nc1ccc(S(=O)(=O)Nc2nccs2)cc1`, the Potency result was “inactive”.

As for `C[C@@H](O)[C@H]1C(=O)N2C(C(=O)O)=C(S[C@@H]3CN[C@H](CNS(N)(=O)=O)C3)[C@H](C)[C@H]12`, the Potency entry is “inactive”.

Regarding `CCN(CC)CCNC(=O)COc1ccc(OC)cc1`, the Potency result was “inactive”.

As to `CC(=O)NCCCCCC(=O)O`, the Potency entry is “inactive”.

`COc1cc(C(=O)N2CCCCCCC2)cc(OC)c1OC`: the Potency entry is “inactive”.

As to `N#CCC(=O)NN`, the Potency result was “inactive”.

With `O=[N+]([O-])c1cccc(S(=O)(=O)NCCNS(=O)(=O)c2cccc([N+](=O)[O-])c2)c1`, the Potency entry was “inactive”.

Take `OC1C(O)C(O)C(O)C(O)C1O` (centres undefined): the Potency result was “inactive”.

With `CCCCOC(=O)CC(CC(=O)OCCCC)(OC(C)=O)C(=O)OCCCC`, the Potency entry is “inactive”.

On to `CCOc1ccc(NC(C)=O)cc1`, for which the Potency result was “inactive”.

For `CCCCN1C[C@H](O)[C@@H](O)[C@H](O)[C@H]1CO`, the Potency entry was “inactive”.

Turning to `CC(C)(Cc1c[nH]c2ccccc12)NCC(O)COc1ccccc1C#N` (centres undefined), the Potency entry was “inactive”.

`CN1CCN(C2=Nc3ccccc3Sc3ccc(Cl)cc32)CC1`: the Potency entry is “inactive”.

`O=C1OC2(c3ccccc31)c1cc(Br)c(O)c(Br)c1Oc1c2cc(Br)c(O)c1Br`: the Potency result is “inactive”.

Regarding `CN1CCC[C@@H]1CCO[C@](C)(c1ccccc1)c1ccc(Cl)cc1`, the Potency result was “inactive”.

As for `C#C[C@]1(O)CC[C@H]2[C@@H]3CCc4cc(OC)ccc4[C@H]3CC[C@@]21C`, the Potency result is “inactive”.

As for `O=C1C(CCS(=O)c2ccccc2)C(=O)N(c2ccccc2)N1c1ccccc1` (centres undefined), the Potency result was “inactive”.

`C#C[C@]1(O)CC[C@H]2[C@@H]3CCC4=Cc5oncc5C[C@]4(C)[C@H]3CC[C@@]21C`: the Potency entry is “inactive”.

Consider `Cc1cc(NS(=O)(=O)c2ccc(N)cc2)nc(C)n1`, for which the Potency entry was “inactive”.

For `O=C(O)C(Cc1cc(I)c(O)c(I)c1)c1ccccc1` (centres undefined), the Potency entry is “inactive”.

Take `CCOCCn1c(N2CCCN(C)CC2)nc2ccccc21`: the Potency result was “inactive”.

For the molecule `Cc1cccc(C)c1NC(=O)c1ccccc1C(=O)O`, the Potency entry is “inactive”.

`COc1ccc(S(=O)(=O)N2c3ccc(Cl)cc3[C@@](O)(c3ccccc3Cl)[C@H]2C(=O)N2CCC[C@@H]2C(N)=O)cc1OC`: the Potency entry is “inactive”.

On to `Nc1ccc(S(=O)(=O)Nc2cnc3ccccc3n2)cc1`, for which the Potency result is “inactive”.

As to `CCOC(=O)[C@H](CCc1ccccc1)N[C@@H](C)C(=O)N1[C@H](C(=O)O)C[C@@H]2CCC[C@@H]21`, the Potency result was “inactive”.

Regarding `CCc1nn(CCCN2CCN(c3cccc(Cl)c3)CC2)c(=O)n1CCOc1ccccc1`, the Potency entry is “inactive”.

With `CC(=O)O[C@H]1C[C@@H]2CC[C@@H]3[C@H](CC[C@@]4(C)[C@H]3C[C@H]([N+]3(C)CCCCC3)[C@@H]4OC(C)=O)[C@@]2(C)C[C@@H]1N1CCCCC1`, the Potency result is “inactive”.

As for `COP(=O)(OC)OC(c1ccc(Cl)cc1)P(=O)(OC)OC` (centres undefined), the Potency entry is “inactive”.

`NCc1ccccc1Sc1ccccc1CO`: the Potency result was “inactive”.

As for `C#C[C@]1(O)CC[C@H]2[C@@H]3[C@H](C)CC4=C(CCC(=O)C4)[C@H]3CC[C@@]21C`, the Potency entry is “inactive”.

Take `NC(=O)C1(N2CCCCC2)CCN(CCCC(=O)c2ccc(F)cc2)CC1`: the Potency result was “inactive”.

Consider `CCc1oc2ccccc2c1C(=O)c1cc(I)c(O)c(I)c1`, for which the Potency is 28.7 µM (active).

Take `O=S(=O)(O)c1ccc(O)cc1`: the Potency entry was “inactive”.

In the case of `CCN1CCCC(OC(=O)C(c2ccccc2)c2ccccc2)C1` (centres undefined), the Potency result was “inactive”.

Consider `CC(=O)OCC(=O)[C@H]1CC[C@H]2[C@@H]3CCC4=CC(=O)CC[C@]4(C)[C@H]3CC[C@]12C`, for which the Potency entry was “inactive”.

On to `Cc1nc(-c2ccc(Cl)cc2)oc1COC(C)(C)C(=O)O`, for which the Potency entry is “inactive”.

Turning to `CCN(CC)CCOC(=O)C(Cc1cccc2ccccc12)CC1CCCO1` (centres undefined), the Potency result was “inactive”.
